Compound activity: PubChem BioAssay, National Center for Advancing Translational Sciences (NCATS)
A selection: hits, their analogues and other compounds. The true share with any hit is near 19%.
Pf growth 48h: P. falciparum growth inhibition at 48 hours (one generation); P. falciparum luciferase growth in erythrocytes, 48 h; 310,000 compounds, 5.9% hits; Potency, µM (titrated, usually from 28.7 µM), inactives show at the top dose activity change, negative = inhibition, actives largely listed as inhibitors; AID 504832; note: potency is the fitted concentration of half-maximal effect; % is set by controls: 0 for no effect and ±100 for the full control effect
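Luciferase-expressing parasites in RBCs, 2% Hct / 0.1% parasitemia final; RPMI 1640 + 0.5% Albumax; 37 C, 5% CO2, one generation; luminescence read-out, lower signal = inhibition.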
SARS PLP yeast: inhibitors of SARS-CoV papain-like protease in yeast. Potency, µM (doses to about 32.9 µM), for the others: top-dose activity, positive = growth rescue, actives largely listed as activators. S. cerevisiae expressing SARS-CoV PLpro, growth rescue. 330,000 compounds, 0.19% hits; calls by dose curve; note: potency is the fitted concentration of half-maximal effect; 0% is about no effect; nearly all actives have a fitted effect of over 55% in size
Pf growth 96h: P. falciparum growth inhibition at 96 hour, primary screen for plastid delayed-death inhibitors; 320,000 compounds, 6.9% hits; Potency, µM (highest dose often 28.7 µM), for inactives: at the highest dose activity change, negative = inhibition, most hits filed as inhibitors; P. falciparum luciferase reporter growth, 96 h; note: potency is the fitted concentration of half-maximal effect; % is set by controls: 0 for no effect and ±100 for the full control effect
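Infected RBCs, 2% Hct / 0.05% parasitemia final; luciferase-reporter P. falciparum; cpd 96 h, 37 C, 5% CO2; luciferase detection reagent; luminescence.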
AMA1 RON2 block: disrupts binding of P. falciparum AMA1 to RON2; Potency, µM (highest dose often 58.2 µM), without a hit: at the top dose activity change, negative = inhibition, actives largely listed as inhibitors; 360,000 compounds, 0.2% hits; AlphaScreen AMA1-biotinylated RON2 peptide binding; AID 720542;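 note: potency is the fitted concentration of half-maximal effect; 0% = vehicle wells and -100% = peptide control; nearly all actives have a fitted effect of over 45% in size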
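AMA1 (3D7) with his tag at 25 nM final met compounds first, then biotinylated RON2 peptide at 25 nM; detection used donor plus acceptor beads, 10 µg/mL apiece, read by AlphaScreen after 30 min at room temperature.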
Shiga toxin inh: inhibitors of Shiga toxin in Vero cells. Vero cells, Shiga toxin protein synthesis inhibition reporter. inhibition, % at 38.7 µM. 290,000 compounds, 9.2% hits; in the data active = inhibition mostly above about 28%, no sharp cut-off; inactive = mostly below about 43%; note: 0% is about no effect
CHX counter: counter-screen for Shiga toxin inhibitors: cycloheximide protein synthesis inhibition; max response, %; cell reporter, cycloheximide protein synthesis inhibition counterscreen; AID 2314; 300,000 compounds, 12% hits; in the data active = max response mostly above about 13%, no sharp cut-off; inactive = mostly below about 14%; note: read at 38.3 µM for the half of the compounds with a filed dose; 0% is about no effect
Numbers without * were called inactive; i = inactive; ? = inconclusive; nt = not tested or not shown; [ ] = remark or other dose. Unless noted, calls come from the whole dose curve; as a rule, active = well fitted curve in the direction sought with a large enough effect; inconclusive = small, poorly fitted or top-dose-only effect, or another doubt; inactive = no such curve, though single readings can be large; an effect the other way counts as inactive or inconclusive.

SMILES	Pf growth 48h	SARS PLP yeast	Pf growth 96h	AMA1 RON2 block	Shiga toxin inh	CHX counter
O=S(=O)(c1cccc(-c2nc3ccccc3s2)c1)N1CCCC1	-20%	-2%	3%	24%	36	36*
CCCCOC1CC(c2ccc(OCc3ccc(OC)cc3)c(OC)c2)N(C)O1 (stereo not drawn)	?	-12%	0%	-13%	85*	24*
Cc1cc(C(=O)CN2C(=O)NC(c3ccccc3)(c3ccccc3)C2=O)c(C)n1Cc1ccccc1	?	-3%	8.3µM*	-13%	26	1
S=c1nc(COc2ccccc2)[nH]c2ccccc12	?	-2%	?	103%	116*	58*
O=C(CCc1nnc(-c2ccc3c(c2)OCO3)o1)NCCc1ccccc1F	14%	-2%	18%	-12%	12	15
Cc1cc(Cl)nc2c(C(C)C)cccc12	-8%	0%	26%	7%	16	-1
Cc1sc(N/N=C/c2ccco2)nc1-c1ccccc1	?	1%	?	19%	91*	27*
CC1(c2nnc(-c3cccc(Cl)c3)o2)CC(c2cccc(Cl)c2)=NO1 (stereo not drawn)	nt	nt	nt	47%	nt	nt
COc1ccc(N=c2ssnc2Cl)cc1	30%	-84%	16%	3%	37*	18*
COc1cccc2cc(C(=O)C3=C(O)C(=O)N(c4cc(C)on4)C3c3cccs3)oc12 (stereo not drawn)	5%	-7%	0%	-7%	26	9
O=C(NCc1ccco1)c1ccc(COc2cccc3ccccc23)cc1	7.4µM*	-6%	7.4µM*	15%	28	9
CCc1nnc(NC(=O)Nc2ccccc2OC)s1	51%	2%	nt	-7%	91*	35*
O=C1NCCN(Cc2ccoc2)C1CC(=O)N(Cc1ccccc1)CC1CCC1 (stereo not drawn)	16%	0%	?	8%	34	13*
CCC(C)(O)c1[nH]c2ccc(C(=O)OC)cc2c1C (stereo not drawn)	97%	1%	134%	2%	34*	22*
O=[N+]([O-])c1ccc(N/N=C/c2sc(N3CCOCC3)nc2-c2ccccc2)c(S(=O)(=O)Nc2ccccc2Cl)c1	1.5µM*	1%	?	-13%	-1	1
CCn1ncc(Cl)c1C(=O)NC(C)c1ccccc1 (stereo not drawn)	5%	4%	nt	12%	12	-2
O=S(=O)(c1ccccc1)N1CCN(Cc2ccc(Cl)cc2)CC1	23%	-1%	70%	-7%	-15	-2
Cc1cccc(NC(=O)NCc2ccc3[nH]c(C)cc3c2)c1	87%	-3%	42%	-9%	50	21*
Cc1oc(-c2ccc(Cl)cc2)nc1CN1CCCC(C(=O)NCCCN2CCCC2=O)C1 (stereo not drawn)	nt	3%	?	1%	-13	-1
Cc1cccc(CS(=O)(=O)c2ncc(Cl)c(C(=O)Nc3c(C)cccc3C)n2)c1	-15%	-14%	37%	4%	20	22*
CCCCCc1c(C)nc(N2CCc3ccccc32)[nH]c1=O	9.3µM*	-13%	-17%	8%	8	-2
O=C1Cc2cc(S(=O)(=O)Nc3ccc(F)cc3Cl)ccc2N1	22%	-3%	?	-6%	nt	nt
Cc1ccc(C)c(N2CCN(C(=O)CN(C)S(=O)(=O)c3ccc4c(c3)CCC(=O)N4)CC2)c1	nt	-2%	2.3µM*	-4%	-14	-1
O=C(Nc1c2c(nn1-c1ccccc1)CS(=O)(=O)C2)C1CC1	nt	nt	nt	-2%	nt	nt
C(=N\Nc1nc(-c2ccccc2)cs1)/c1ccco1	4%	-50%	-19%	14%	61*	38*
SMILES	Pf growth 48h	SARS PLP yeast	Pf growth 96h	AMA1 RON2 block	Shiga toxin inh	CHX counter
O=C(NCc1ccccc1)c1ccc(S(=O)(=O)N2CCCC2)cc1	nt	2%	?	3%	5	6
CC(C)(C)OC(=O)[C@H](Cc1ccccc1)NC(=O)c1ncn2c1c(=O)[nH]c1ccc(Br)cc12	nt	nt	nt	-7%	nt	nt
Cc1nc2sc(C(N)=O)c(N)c2c(C)c1CC(=O)c1ccccc1	33%	-4%	-34%[5.75 µM]	30%	92*	30*
Cc1ccc(S(=O)(=O)N/N=C\c2ccc3c(c2)OCO3)cc1C	23%	-3%	35%	-7%	-15	5
CC1(CCc2ccccc2)NC(=O)N(CC(=O)Nc2ccccc2C#N)C1=O (stereo not drawn)	-2%	0%	12%	4%	nt	nt
CCCOc1ccc(CNC(=S)Nc2ccccc2)cc1Cl	nt	-2%	-1%	49%	19	5
COc1ccc([C@@H]2CNC(=O)C2)cc1OC1CCCC1	-6%[12.8 µM]	nt	-13%[12.8 µM]	nt	nt	nt
Cc1ccccc1C(=O)NNC(=O)c1ccoc1C	34%	?	33%	-3%	20	2
Cc1cc(Cl)nc(-n2nc(C)cc2C)n1	-1%	7%	-6%	17%	12	1
CN(C)c1nnc(-c2ccc(Cl)cc2)o1	i	0%	0%	14%	49*	39*
O=C(NC(=S)Nc1cccc(NC(=S)NC(=O)c2ccco2)n1)c1ccco1	-10%	0%	1.3µM*	-11%	-1	9
O=C(COC(=O)c1ccccc1Br)NCCC1=CCCCC1	52%	-7%	21%	1%	75*	29*
FC(F)Oc1ccc(NC(=S)N2CCc3ccccc32)cc1	26%	12%	54%	-3%	78*	36*
O=C(CNC(=O)[C@@H]1Cc2ccccc2CN1)Nc1ccc2c(c1)OCCO2	42%	-6%	53%	30%	60*	37*
CCOC(=O)N1CCN(S(=O)(=O)c2ccc(C(=O)Nc3nnc(CSC)o3)cc2)CC1	23%	-13%	-9%	31%	-7	-3
COc1ccc(CN2C(=O)C(CC(=O)NCC3CCCCC3)CC(C(=O)N3CCOCC3)=C2C)cc1 (stereo not drawn)	nt	nt	nt	-7%	nt	nt
CC(C)(C)c1ccc(C(=O)Nc2sc3c(c2C(=O)O)CCC3)cc1	-29%	-2%	28%	7%	20	8
